The sample as a whole holds a higher share of hits than the screen did.
RBX1-CUL1 inh: blocks human RBX1-Cullin-1 di-ubiquitin formation. inhibition, % at 10 µM. in vitro K48 di-Ub FRET, acceptor:donor ratio, 45 min. AID 1347404. 140,000 tested, 0.6% active; in the data active = inhibition above about 25%
* hit, by the source's call.

SMILES	RBX1-CUL1 inh
Cc1ccc(C2c3c(n[nH]c3C)OC(=N)C2C#N)o1 (stereo not drawn)	5
Cc1ccc(NS(=O)(=O)c2ccc(NC(=O)c3ccc(Cl)cc3Cl)cc2)c(C)c1	5
O=C1S/C(=C\c2ccccc2)C(=O)N1Cc1ccc(F)cc1	5
Nn1c(=S)[nH]nc(/C=C/c2ccco2)c1=O	96*
Cc1cc(C)c2nc(-n3cncn3)c(C)cc2c1	-1
COc1ccc(N2C(=O)/C(=C/c3cccn3C(C)(C)C)C(=O)NC2=S)cc1	16
CCC(C)Oc1cccc(NC(=O)c2ccco2)c1 (stereo not drawn)	-3
Clc1ccc(-c2nc(N3CCN(c4ccccc4)CC3)ncc2-c2ccccc2)cc1	7
COC(=O)C1C(=N)OC2=C(C(=O)CCC2)C1c1cccnc1 (stereo not drawn)	4
CCCN(CCC)c1ccc(/C=C2/N=C(c3ccccc3)OC2=O)cc1	42*
Cc1cc(/C=C2\C(=O)NN(c3ccccc3)C2=O)c(C)n1-c1ccc(Cl)c(Cl)c1	0
CCOC(=O)c1c2c(n(Cc3ccccc3)c1C)C(=O)c1ccc(Br)cc1-2	2
CCc1ccc(/C=C2\C(=O)NN(c3ccc(I)cc3)C2=O)cc1	17
Clc1ccccc1-c1nnc2sc(/C=C/c3ccco3)nn12	96*
CCCCCCOC(=O)C(CCCCN1C(=O)c2ccccc2C1=O)N1C(=O)c2ccccc2C1=O (stereo not drawn)	5
CCOC(=O)c1c(NC(=O)C#Cc2ccccc2)sc(C)c1C	-9
CCCCCCCc1nnc(NC(=O)c2ccccc2C)s1	-6
O=c1c(SCc2ccccc2)c(SCc2ccccc2)cnn1-c1ccccc1	4
Cc1[nH][nH]c(=O)c1C(c1c(C)[nH][nH]c1=O)c1cn(C)c2ccccc12	26*
Cc1cccc(-n2cnc(C(=O)N3CCc4[nH]nc(-c5ccno5)c4C3)c2)n1	14
COc1ccc(NC(=O)CSc2nc(-c3ccccc3)c(-c3ccccc3)[nH]2)cc1	8
O=C1C(=O)N(c2nnc(SCc3ccccc3F)s2)C(c2ccc(Cl)cc2)C1C(=O)c1cc2ccccc2o1 (stereo not drawn)	-2
FC(F)(F)c1cc(-c2cccs2)nc2sc3c(=S)nc[nH]c3c12	3
COc1ccc(C2CC3(OCCO3)C(C)(O)CN2)cc1 (stereo not drawn)	3
CN(C)/C=C1/N=C2C=C(c3ccccc3)c3cc(Cl)ccc3N2C1=O	0
SMILES	RBX1-CUL1 inh
CCn1cnnc1CN(C)C(=O)Nc1nc(C)n(C(C)C)n1	4
Cc1ccc2c(c1)C(=O)C(C(c1ccc(Cl)cc1Cl)C1C(=O)Oc3ccc(C)cc3C1=O)C(=O)O2 (stereo not drawn)	56*
O=C1C(Cl)=C(N2CCN(Cc3ccccc3)CC2)C(=O)c2ccccc21	104*
COc1ccc(CC2(CCC(=O)N(C)CCc3ccc(OC)c(OC)c3)CCC(=O)N2)c(F)c1 (stereo not drawn)	3
COc1ccc(F)c(CC2(CCC(=O)N3CCN(C/C=C/c4ccccc4)CC3)CCC(=O)N2)c1 (stereo not drawn)	-4
Cc1ccc(S(=O)(=O)Oc2cccc(/C=C3/C(=N)N4N=C(CC(C)C)SC4=NC3=O)c2)cc1	1
Nc1nc2cc3nsnc3cc2s1	0
CC(=O)Oc1c(C)c(=O)n(C)c2ccccc12	-4
O=C1NN(c2ccc(Br)cc2)C(=O)/C1=C\c1ccc(-c2ccccc2)o1	-1
CN(Cc1ccccc1)C(=O)CCC1CCN(Cc2ccon2)CC1	-6
CCOC(=O)C1=C(c2ccccc2)N=c2s/c(=C\c3ccc(N(CC)CC)cc3O)c(=O)n2C1c1ccc(SC)cc1 (stereo not drawn)	47*
CN1N=C(C(=O)N2CCCC(CCc3ccccc3)C2)CCC1=O (stereo not drawn)	-2
CCOc1cc(/C=C2\SC(=S)N(c3ccc(OC)cc3)C2=O)ccc1OCC(=O)O	57*
CCOC(=O)c1cccc(NS(=O)(=O)c2cc3[nH]c(=O)c(=O)[nH]c3cc2C)c1	-1
CCOc1ccc2nc(N)sc2c1	-3
C(=C\c1cccnc1)/c1ccc(/C=C/c2cccnc2)cc1	0
Cc1ccccc1OCc1nnc(SCc2ccc(F)cc2)n1C	7
O=C1NC(=O)N(c2cccc(Cl)c2)C(=O)C1C=Nc1ccc(Cl)c(CN2C(=O)c3ccccc3C2=O)c1 (stereo not drawn)	-6
c1ccc2c(c1)c(N1CCOCC1)nn1nnnc21	4
O=C(Nc1c(Cl)cccc1Cl)C1(c2ccccc2)CC1(Cl)Cl (stereo not drawn)	6
CCOC(=O)c1c(NC(=S)NC(NC(=O)c2ccc(OC)cc2)C(Cl)(Cl)Cl)sc2c1CCCC2 (stereo not drawn)	-5
Cc1ccccc1NC(=O)Cc1cccs1	6
O=C(NC(Nc1ccccc1Cl)C(=O)c1ccccc1)c1cccs1 (stereo not drawn)	-5
O=C(O)c1ccc(N2C(=O)/C(=C/c3ccc4c(c3)OCO4)SC2=S)cc1	26*
CCOC(=O)c1c(C)sc(-c2c(-c3cc(C)ccc3C)[nH]c3c2c(=O)n(C)c(=O)n3C)c1O	22
O=C(O)C1=NN(c2ccccc2)C(=O)/C1=C\c1ccc(Cl)cc1Cl	40*
